# From PubChem BioAssay
# PRMT1 inh: blocks human protein arginine methyltransferase 1 | Q99873 | recombinant PRMT1, activity-based probe fluorescence polarization | inhibition, % at 2.79 µM | actives 1.3% (n = 370,000) | AID 652257;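 active = inhibition above about 21% made by adding two undisclosed values, limit read from the data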
# ABHD5-PLIN5 inh: ABHD5-PLIN5 protein interaction inhibition; Split G. princeps luciferase complementation, luminescence, 4 h; inhibition, % at 4 µM; actives 0.78% (n = 360,000);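 active = inhibition above the mean inhibition across every tested compound plus 3 SD, cut at about 22% in these data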
# Target sequence (Q00G26 whole entry, looked up): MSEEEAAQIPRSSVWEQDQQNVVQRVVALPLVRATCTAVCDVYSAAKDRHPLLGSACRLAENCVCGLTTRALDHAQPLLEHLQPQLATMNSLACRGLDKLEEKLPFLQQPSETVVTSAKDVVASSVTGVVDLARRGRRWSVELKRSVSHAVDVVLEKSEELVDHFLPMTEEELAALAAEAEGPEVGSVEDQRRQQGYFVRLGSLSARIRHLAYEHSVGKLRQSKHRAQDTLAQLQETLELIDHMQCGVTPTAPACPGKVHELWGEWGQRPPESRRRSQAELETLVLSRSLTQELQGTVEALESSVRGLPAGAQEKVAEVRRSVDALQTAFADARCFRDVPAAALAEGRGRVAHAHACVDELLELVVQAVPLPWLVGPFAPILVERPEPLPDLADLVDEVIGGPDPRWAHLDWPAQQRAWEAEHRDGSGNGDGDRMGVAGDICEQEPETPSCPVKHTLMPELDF
# Target sequence (Q8WTS1 whole entry, looked up): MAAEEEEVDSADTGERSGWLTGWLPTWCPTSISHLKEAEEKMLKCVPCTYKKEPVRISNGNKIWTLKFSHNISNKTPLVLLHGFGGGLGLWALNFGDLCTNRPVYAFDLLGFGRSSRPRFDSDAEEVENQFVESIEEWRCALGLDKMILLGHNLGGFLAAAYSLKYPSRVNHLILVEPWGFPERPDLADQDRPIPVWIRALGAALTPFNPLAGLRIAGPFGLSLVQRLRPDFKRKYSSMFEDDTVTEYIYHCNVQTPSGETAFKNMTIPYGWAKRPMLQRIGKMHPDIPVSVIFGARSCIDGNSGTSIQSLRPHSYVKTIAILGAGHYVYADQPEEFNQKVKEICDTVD
# rCAG RNA binder: molecules binding r(CAG) RNA repeats; r(CAG) RNA repeat, TO-PRO-1 dye displacement fluorescence; inhibition, % at 3 µM; actives 1.3% (n = 370,000); AID 651821;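 active = inhibition above the plate cutoff, the mean of all test compounds on that plate plus 3 SD, cut at about 35% in these data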;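 note: higher means more dye released from RNA so lower well fluorescence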
# NOD2-RIPK2 inh: inhibitors of human NOD2-RIPK2 interaction; CHO BLA complementation NOD2-RIPK2, CCF4 ratio; inhibition, % at 4.98 µM; actives 0.38% (n = 360,000); AID 624267; in the data active = inhibition above about 21%
# TLR4 MyD88 comp: TLR4-MyD88 interaction inhibition in cells | inhibition, % at 8.4 µM | O00206+Q99836 | AID 861 | HeLa CL3-4 TLR4/MyD88 BLA complementation, FRET ratio | actives 0.18% (n = 200,000); in the data active = inhibition above about 25%
# TLR9-MyD88 block: TLR9-MyD88 interaction inhibition; Q9NR96+Q99836; CHO BLA complementation TLR9-MyD88, CCF4 FRET ratio; inhibition, % at 4.98 µM; actives 0.21% (n = 340,000); AID 504734;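 active = inhibition above the mean over all tested compounds plus 3 SD, cut at about 21% in these data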
# A number is an active result; i = inactive; nt = not tested or not shown; ! = a repeat was not active. Hits are enriched below; roughly 3.3% of the tested compounds scored in any of these assays.
SMILES,PRMT1 inh,ABHD5-PLIN5 inh,rCAG RNA binder,NOD2-RIPK2 inh,TLR4 MyD88 comp,TLR9-MyD88 block
S=C1Cc2ccccc2N1,35,86,44,i,nt,i
CNc1c(NC(=O)c2ccc3c(c2)OCO3)c(=O)oc2ccccc12,i,i,i,i,nt,i
O=C(CNc1ccc2ccccc2c1)N/N=C/c1ccccn1,i,i,i,i,nt,nt
COc1ccc(/C=C/c2nc(-c3ccccc3O)n[nH]2)cc1OC,i,i,48,i,i,i
COC(=O)c1nc2nc(-c3cccs3)cc(C(F)(F)F)n2n1,i,i,i,i,i,i
Cc1cc(-c2ccccc2)nc2cc(C(=O)NCc3ccco3)nn12,i,23,i,i,i,i
COC1=C(Br)C(=O)c2nc(C)ccc2C1=O,28,i,i,i,nt,i
O=S(=O)(c1ccc(NC(=S)N/N=C/c2ccc(O)c(O)c2)cc1)N1CCOCC1,i,i,i,i,nt,i
COc1ccc(NC(=O)/C(Cl)=C(/Cl)S(=O)(=O)Cc2ccc(C)cc2)cn1,nt,64,nt,75,i,27
CCOC(=O)c1sc2nc(N3CCOCC3)c3c(c2c1N)CCCC3,i,i,i,i,i,i
COc1cc(NS(=O)(=O)c2ccc(NC(=S)NC(=O)/C=C/c3ccc(F)cc3)cc2)ncn1,i,i,i,i,nt,i
O=C(CC(SCCO)c1ccc([N+](=O)[O-])cc1)c1ccco1 (configuration not stated),i,23,i,i,nt,i
Cc1ccc(OCC(=O)N/N=C2\CC(=O)CC(C)(C)C2)c(Br)c1,i,i,i,i,nt,i
Oc1ccc(N=Cc2ccc(OCc3ccccc3)cc2)cc1,36,i,i,i,i,i
O=C1/C(=C/c2ccccc2)Nc2ccccc21,i,i,i,i,i,i
N#Cc1c(-c2ccco2)nc(SCc2ccc(F)cc2)[nH]c1=O,i,i,50,i,i,i
C[C@H](C(=O)CC(=O)OC(C)(C)C)[C@H](O)c1ccccc1,i,i,i,i,nt,i
Cc1ccc(S(=O)(=O)N2CCN(C(=O)C3CCCO3)CC2)cc1 (configuration not stated),i,i,i,i,nt,i
CCOC(=O)/C=C(\C)Sc1cc(O)c2ccccc2c1O,84,i,i,i,nt,i
O=C1c2c(O)ccc(O)c2C(=O)c2c(NCCNCCO)ccc(NCCNCCO)c21,i,i,54!,i,nt,i
Nc1ccccc1C=C1Cc2ccccc2C1=O,i,i,i,i,nt,i
COC(=O)c1ccc2c(=O)n(CCCCCC(=O)NCCNC(C)=O)c(=O)[nH]c2c1,i,i,i,i,i,i
COc1ccc(C2CC(=O)C(c3ccc(Cl)c(Cl)c3)=CN2Cc2ccccc2)cc1 (configuration not stated),i,nt,i,nt,nt,nt
COc1cc(SC)ccc1C(=O)Nc1ccon1,24,i,i,i,i,i
Cc1ccc(S(=O)(=O)Nc2nc3ccccc3nc2NCC2CCCO2)cc1C (configuration not stated),i,i,42,i,nt,i
SMILES,PRMT1 inh,ABHD5-PLIN5 inh,rCAG RNA binder,NOD2-RIPK2 inh,TLR4 MyD88 comp,TLR9-MyD88 block
NC(=Nc1ccc(Br)cc1)c1ccccc1,i,i,i,i,nt,i
O=C(N/N=C/c1ccco1)c1cccc(N2CCCC2=O)c1,i,i,i,i,i,i
Cc1ccc(NS(=O)(=O)Cc2ccccc2)cc1Cl,i,i,i,i,nt,i
O=C(O)C1Nc2c(O)cc(Cl)c([N+](=O)[O-])c2C2C=CCC12 (configuration not stated),36,i,101,i,i,i
COC(=O)[C@H](C)N(CCc1cn(Cc2ccccc2)nn1)S(=O)(=O)c1ccccc1Br,i,nt,i,nt,nt,nt
COc1ccc2ccccc2c1C1CC(=O)N2CN(C3CCCCC3)CSC2=C1C#N (configuration not stated),i,i,39,i,i,i
O=[N+]([O-])c1ccc(CN2CC(N3CCN(CC4CC4)CC3)CS2(=O)=O)cc1 (configuration not stated),i,i,i,i,nt,i
CC(CCc1ccccc1)NC(=O)C(=O)c1c[nH]c2ccccc12 (configuration not stated),i,i,i,i,nt,i
O=C(N/N=C/c1ccc(O)c(O)c1)N/N=C/c1ccc(O)c(O)c1,24,i,i,i,nt,i
CCOc1ccc(CCN2C(=S)N([C@@H](Cc3ccc(O)cc3)CN3CCC[C@@H]3CN3C(=S)NC[C@@H]3CC(C)C)C[C@@H]2Cc2ccc(O)cc2)cc1,i,33.6,i,i,nt,nt
COc1ccc(C(=O)CSC(=S)N2CCCCC2)cc1,nt,i,nt,i,nt,nt
O=C(COC(=O)c1ccccc1Cc1ccccc1)NC1CCS(=O)(=O)C1 (configuration not stated),i,i,i,i,nt,i
COc1ccc(N)cc1-n1c(C)ccc1C,27,i,i,i,i,i
CCO/C(=C/c1sc2ccc(OC)cc2[n+]1CCCS(=O)(=O)[O-])CC,77,i,i,i,i,i
COc1ccc(C(=O)Oc2ccc3oc(=O)sc3c2)cc1,76,23,i,i,i,i
COc1cc(CNn2cn[nH]c2=S)cc(Br)c1OCc1ccccc1F,24,i,i,i,i,i
O=C(Nc1ccncc1)c1ccc(Br)cc1,i,i,i,i,nt,i
CC1(C)CC(=O)C(CSC(=O)c2ccccc2)C(=O)C1,24,i,i,i,nt,i
CC(=O)Oc1cc(C(=O)OCC(=O)NC23CC4CC(CC(C4)C2)C3)cc(OC(C)=O)c1OC(C)=O,i,i,53,i,nt,i
Cc1cc(C)c(CSc2ncc(-c3ccc([N+](=O)[O-])cc3)[nH]2)c(C)c1,i,i,i,41,i,i
COc1ccc(C(=O)NNC(=S)NC(=O)/C=C/c2cccs2)cc1,i,i,i,i,i,i
COC(=O)c1cccc(-c2ccc(C(c3c(C)[nH][nH]c3=O)c3c(C)[nH][nH]c3=O)o2)c1,29,i,i,i,i,i
CC(C)(C)c1ccc(O)c(N=Cc2cc(Br)ccc2O)c1,21,i,i,i,i,i
Cc1c(C(=O)NCc2cccc(C(F)(F)F)c2)sc(=O)n1Cc1cccc(F)c1,i,i,i,i,nt,nt
